Source: PubChem BioAssay
A selection: hits, their analogues and other compounds. The true share with any hit is near 27%.
sEH inhibitor: inhibitors of human soluble epoxide hydrolase; recombinant human sEH enzymatic activity assay; inhibition, % at 2 µM; 91,000 tested, 0.34% active; in the data active = inhibition above about 80%
CYP2C19 act: activators of human cytochrome P450 2C19. recombinant CYP2C19, luciferin-H EGE luminescence; active compounds read high; 0 = fully inhibited enzyme, 1 = untreated enzyme. 96,000 tested, under 10 active. activation factor at 5 µM. AID 1025. P33261;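 active = activation factor of at least 2 at 5 µM in the primary screen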;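 also: 0 = wells with 2.5 mM tranylcypromine and 1 = vehicle-only wells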
Target sequence (P33261 whole entry, looked up): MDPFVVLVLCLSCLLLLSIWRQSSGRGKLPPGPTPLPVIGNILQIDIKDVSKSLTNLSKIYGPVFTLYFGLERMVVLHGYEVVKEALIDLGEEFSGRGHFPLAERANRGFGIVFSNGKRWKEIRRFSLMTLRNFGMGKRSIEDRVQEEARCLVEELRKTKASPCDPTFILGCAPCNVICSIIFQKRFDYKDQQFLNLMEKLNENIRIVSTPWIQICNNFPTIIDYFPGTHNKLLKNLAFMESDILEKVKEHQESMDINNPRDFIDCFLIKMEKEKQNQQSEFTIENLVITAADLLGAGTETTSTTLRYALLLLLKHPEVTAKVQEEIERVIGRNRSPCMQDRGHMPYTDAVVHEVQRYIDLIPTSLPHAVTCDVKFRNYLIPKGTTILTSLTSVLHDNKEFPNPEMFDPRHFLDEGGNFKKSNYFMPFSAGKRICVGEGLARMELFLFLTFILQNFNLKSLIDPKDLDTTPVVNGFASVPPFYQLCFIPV
CYP2C9 inh: human CYP2C9 inhibition; P11712; CYP2C9 Supersomes, luciferin-H conversion, luminescence; inhibition, % at 5 µM; 96,000 tested, 20% active;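 active = blocking of liver enzyme CYP2C9 beyond about 50% at 5 µM, limit read from the data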
CYP2C9 act: CYP2C9 (human) activation. P11712. recombinant CYP2C9, luciferin-H conversion, luminescence; active compounds read high; factor 1 = untreated enzyme, 0 = blocked. activation factor at 5 µM. 96,000 tested, 1.4% active;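 active = activation factor of 2 or more for CYP2C9 at a 5 µM dose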;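 also: 0 = sulfaphenazole-blocked wells and 1 = vehicle-only wells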
CYP2C19 inhib: blocks human cytochrome P450 2C19. CYP2C19 Supersomes, luciferin-H EGE luminescence, 30 min. AID 778. 96,000 tested, 21% active. P33261. inhibition, % at 5 µM;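 active = CYP2C19 inhibition above a set limit at 5 µM in the primary screen, cut at about 50% in these data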;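 also: plate controls were negative control wells for no effect and 2.5 mM tranylcypromine positive control for full effect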
sEH act: increases human soluble epoxide hydrolase activity | 91,000 tested, 0.04% active | purified human sEH enzymatic activity, activator screen | P34913 | activation, % at 2 µM; in the data active = activation above about 37%
* marks the source's active call; other numbers are inactive results; nt = no result given.

SMILES	sEH inhibitor	CYP2C19 act	CYP2C9 inh	CYP2C9 act	CYP2C19 inhib	sEH act
COc1ccc2ncn(-c3ccccc3)c2c1	5	0.1	55*	0.5	95*	-5
Cc1cc(C)c(OCCN2C(=O)NC(C)(C)C2=O)c(Cl)c1	-4	0	36	0.6	96*	4
CCOC(=O)c1ccc(S(=O)(=O)N2CCN(S(=O)(=O)CC)CC2)cc1	-19	0.7	3	1	26	16
O=C(c1cc(Cl)ccc1Cl)N1CCN(c2ccccn2)CC1	3	0.1	92*	0.1	94*	-5
Cc1nn(-c2ccc(Cl)cc2)c2sc(C(=O)N3CCN(C(=O)c4ccco4)CC3)cc12	nt	1.1	-7	1.1	-14	nt
COc1ccc(C(=O)Nc2cccc(C(C)=O)c2)c(OC)c1OC	6	0.4	15	0.8	63*	-6
S=C(NCc1ccccc1)NCc1ccccc1	2	0.1	-12	1.1	90*	0
Cc1c(Br)c([N+](=O)[O-])nn1CC(=O)NCc1ccccn1	-12	1	-3	1	-2	11
COc1cccc(OC)c1NC(=O)CN1CCC(NC(=O)c2cccc(F)c2)CC1	4	nt	nt	nt	nt	0
CCOCCCNC(=O)C1CCN(C(=O)Nc2ccc(Cl)cc2)CC1	16	1.1	-9	1.1	-9	-14
CCCCCCOc1ccc(OC(=O)c2ccncc2)cc1	3	nt	nt	nt	nt	2
c1ccc(Nc2nnc(SCc3cccc4ccccc34)s2)cc1	12	0.7	-111	2.1*	34	-10
Cc1nc2c(C#N)c[nH]n2c(=O)c1Cc1ccccc1	-10	0.9	63*	0.4	13	10
Fc1ccc(CSc2nnc(-c3cccs3)o2)cc1	-2	0.2	72*	0.3	78*	3
COc1cccc(C2=NC(C)(C)NC(c3ccccc3O)C2)c1 (centres undefined)	5	0.7	48	0.5	33	-6
O=C(NCc1ccco1)c1nn2c(C(F)(F)F)cc(-c3cccs3)nc2c1Cl	-6	0.9	55*	0.5	11	6
Cc1c(NC(=S)/C=C2\N(C)c3ccccc3C2(C)C)c(=O)n(-c2ccccc2)n1C	-7	0.4	-93	1.9	65*	7
CCOc1ccc(NC(=O)C2CCCCN2S(=O)(=O)c2ccccc2)cc1 (centres undefined)	22	0.2	-5	1	75*	-24
N#CC1=C(N)SC(N)=C(C#N)C1c1c(Cl)cccc1Cl	12	0.1	95*	0	89*	-12
O=S(=O)(Nc1ccc(-n2cccc2)cc1)c1ccccc1	3	0	98*	0	100*	-1
CC(C)C(=O)N(Cc1ccc2c(c1)OCO2)Cc1ccccn1	-1	0.2	16	0.8	76*	0
CCOC(=O)c1c(C(C)(C)C)oc2ccc(OCC#N)cc12	3	0.8	57*	0.4	20	-3
NC(=O)CNC(=O)[C@@H]1CC2(CC(c3ccc(Cl)cc3)=NO2)CN1C(=O)c1ccc(Br)cc1 (some centres undefined)	5	1	10	0.9	4	-4
Cn1c(-n2c(-c3ccco3)nc3ccccc3c2=O)nc2ccccc21	10	0.8	2	1	23	-8
O=c1[nH]c(C2CCCN(S(=O)(=O)c3ccccc3)C2)nc2c1nnn2Cc1ccccc1 (centres undefined)	-5	0.6	81*	0.2	44	3
CSCCC(C(=O)OCC(=O)c1ccc(C)c(C)c1)N1C(=O)c2cc(Cl)c(Cl)cc2C1=O (centres undefined)	-4	1	44	0.6	4	3
CCC(C(=O)NC(C)(C)C)N(C(=O)Cn1nnc(-c2cccs2)n1)c1cnc2ccccc2c1 (centres undefined)	5	0.8	65*	0.4	18	-5
CCc1nnc(NC(=O)C2CC(=O)N(c3ccc(C)cc3)C2)s1 (centres undefined)	3	1.1	12	0.9	-7	-3
COc1ccc(CC(=O)NC(CC(=O)O)c2ccc(OC)cc2)cc1 (centres undefined)	-3	1.1	-5	1.1	-14	2
COc1ccc(-n2cnc3ccccc32)cc1	-16	0.4	59*	0.4	61*	11
